PubChem BioAssay (Tox21)
Results filed as inconclusive are left out. Activity calls are given as the source filed them. Unless noted, calls follow the shape of the full dose curve.

How the values were obtained:
[1] = Nuclear factor erythroid 2-related factor 2/antioxidant responsive element (Nrf2/ARE) small molecule agonists: qHTS cell viability counter screen in human keratinocytes (AID 1919968; active = well fitted curve in the direction sought with a large enough effect in the repeat runs; an effect the other way counts as inactive or inconclusive; also: nearly all actives have a fitted effect of over 55% in size)
In short: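 Measured as CellTiter-Fluor fluorescence, this readout tracks cytotoxicity in the same wells as the ARE-luciferase screen. HaCaT reporter cells (1,500/well) received compounds after a 5 h pre-incubation and were exposed for 23 h.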

[2] = molecular target: Gonadotropin-releasing hormone receptor (Homo sapiens) (UniProt P30968); experiment: Human gonadotropin-releasing hormone receptor (GnRHR) small molecule agonists, calcium flux assay in GnRHR-HEK293 cells (AID 1920063); also: nearly all actives have a fitted effect of over 35% in size
In short: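 Fluorescence kinetics (480 nm excitation, 540 nm emission; 3 min, 1 s steps) report calcium mobilisation in human GnRHR-HEK293 cells in agonist mode. Dye incubation: 1 h, 37 C.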

[3] = molecular target: KiSS-1 receptor (Homo sapiens) (UniProt Q969F8); experiment: Human kisspeptin (KISS1R) small molecule agonists, calcium flux assay in KISS1R-HEK293 cells (AID 1920064; active = well fitted curve in the direction sought with a large enough effect in the repeat runs; an effect the other way counts as inactive or inconclusive)
In short: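 Measures KISS1R agonism through calcium-sensitive dye fluorescence in stably transfected HEK293 cells, read for 3 min after pin-tool compound delivery; 15-point titrations in triplicate.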

[4] = G protein-coupled receptor (GPCR) small molecule agonists, calcium flux assay: HEK293 wild type cell line counter screen (AID 1920065)
In short: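 Readout: fluorescence at 480 nm excitation/540 nm emission, sampled at 1 s intervals for 3 min. Cells had been cultured 18 h, then dye-loaded 1 h at 37 C before compound or ATP addition.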

[5] = p53 small molecule agonists, cell-based qHTS assay with human liver microsomes (AID 1963577);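 also: p53 response element beta-lactamase reporter cells with liver microsomes plus NADPH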
In short: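 16 h, 37 C exposure of p53RE-bla cells to compounds with human liver microsomes and NADPH (0.5 mg/mL final each); detection via LiveBLAzer mixture, 2 h dark at room temperature.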

[6] = p53 small molecule agonists, cell-based qHTS assay with rat liver microsomes (AID 1963578)
In short: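 With rat liver microsomes and NADPH present (0.5 mg/mL final each), p53RE-bla cells are treated with compound for 16 h at 37 C. LiveBLAzer detection mixture is then applied for 2 h at room temperature in the dark.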

[7] = p53 small molecule agonists, cell-based qHTS assay with human liver microsomes: qHTS cell viability counter screen (AID 1963579); also: nearly all actives have a fitted effect of over 45% in size
In short: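 In this multiplexed counter screen, the reporter plates were subsequently treated with CellTiter-Glo so that cell viability, reflected by luminescence, could be recorded for p53RE-bla cells dosed 16 h with compounds under microsomal activation (HLM and NADPH).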

[8] = p53 small molecule agonists, cell-based qHTS assay with rat liver microsomes: qHTS cell viability counter screen (AID 1963580); also: nearly all actives have a fitted effect of over 45% in size
In short: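 p53RE-bla HCT-116 cells were exposed 16 h at 37 C to compounds with rat liver microsomes (0.5 mg/mL) and NADPH (0.5 mg/mL). Viability was measured in the same wells as ATP content by CellTiter-Glo luminescence.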

[9] = p53 small molecule agonists, cell-based qHTS assay: qHTS cell viability counter screen (AID 1963581); also: nearly all actives have a fitted effect of over 45% in size
In short: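 In the same plates used for the p53 bla reporter, HCT-116 cells given compounds for 16 h at 37 C received CellTiter-Glo; luminescence was recorded 30 min later at room temperature.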

[10] = p53 small molecule agonists, cell-based qHTS assay (AID 1963582; active = well fitted activation curve with a large enough effect in the signal ratio in the repeat runs, not every such curve was filed as active; the % refers to the signal ratio)
In short: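 Compounds are pin-transferred in DMSO onto p53RE-bla cells and incubated 16 h at 37 C. The B/G FRET beta-lactamase substrate is then applied for 2 h at RT and fluorescence recorded.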

[11] = molecular target: 5-hydroxytryptamine receptor 2A (Homo sapiens) (UniProt P28223); experiment: 5-hydroxytryptamine receptor 2A (HTR2A) small molecule agonists, cell-based qHTS assay (AID 1963587); also: nearly all actives have a fitted effect of over 30% in size
In short: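 CHO cells stably expressing human HTR2A, plated 18 h, loaded with calcium dye 1 h at 37 C. Agonist mode: compounds added and intracellular calcium fluorescence recorded kinetically for 2 min at 1 sec intervals.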

[12] = molecular target: Muscarinic acetylcholine receptor M1 (Homo sapiens) (UniProt P11229); experiment: Cholinergic receptor muscarinic 1 (CHRM1) small molecule antagonists, cell-based qHTS assay (AID 1963588); also: nearly all actives have a fitted effect of over 40% in size
In short: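 CHRM1-CHO calcium-flux assay, antagonist mode. Cells were seeded 18 h, dye-loaded 1 h at 37 C and given compound for 5 min at RT, then acetylcholine was added at 50nM. FDSS fluorescence was read 3 min; 15 concentrations, three runs.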

[13] = cAMP Responsive Elements (CRE) small molecule agonists, cell-based qHTS assay (AID 1963590)
In short: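 Cell line: CRE-bla HEK 293T; medium DMEM/10% dialyzed FBS/0.1 mM NEAA/1 mM pyruvate/25 mM HEPES; 3 h compound exposure; beta-lactamase FRET readout after 2 h substrate loading at RT.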

[14] = cAMP Responsive Elements (CRE) small molecule antagonists, cell-based qHTS assay (AID 1963591; active = well fitted inhibition curve with a large enough effect in the signal ratio in the repeat runs, not every such curve was filed as active; the % refers to the signal ratio)
In short: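 Inhibition of NKH477-driven (0.25 uM final) CRE-beta-lactamase signal in HEK293T cells, 3 h compound exposure at 37 °C, detected by FRET substrate fluorescence.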

[15] = molecular target: D(2) dopamine receptor (Homo sapiens) (UniProt P14416); experiment: Dopamine D2 receptor (DRD2) small molecule agonists, cell-based qHTS assay (AID 1963594); also: nearly all actives have a fitted effect of over 35% in size
In short: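 HEK293 cells stably expressing human DRD2, pre-treated with PDE inhibitor Ro20-1724 (0.1 mM final) and compound 10 min at room temperature, then stimulated with NKH477 (200nM […]) for 30 min. cAMP read by HTRF (665/620 nm).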

[16] = molecular target: D(2) dopamine receptor (Homo sapiens) (UniProt P14416); experiment: Dopamine D2 receptor (DRD2) small molecule antagonists, cell-based qHTS assay (AID 1963595; active = well fitted inhibition curve with a large enough effect in the signal ratio in the repeat runs, with a control signal flat; the % refers to the signal ratio)
In short: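 Antagonist mode in DRD2-HEK293 cells: after compound addition with 0.1 mM Ro20-1724, cells received quinpirole (12 nM) and NKH477 (200 nM) for 30 min at room temperature; HTRF cAMP read after 1 h detection.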

[17] = Nuclear factor erythroid 2-related factor 2/antioxidant responsive element (Nrf2/ARE) small molecule agonists: luciferase reporter gene qHTS assay in human keratinocytes (AID 1919969); also: nearly all actives have a fitted effect of over 35% in size
[18] = molecular target: Muscarinic acetylcholine receptor M1 (Homo sapiens) (UniProt P11229); experiment: Cholinergic receptor muscarinic 1 (CHRM1) small molecule agonists, cell-based qHTS assay (AID 1963589); also: nearly all actives have a fitted effect of over 35% in size
In short: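 Each compound was tested at 15 concentrations across three independent runs on dye-loaded CHO cells stably expressing human CHRM1, reading intracellular calcium fluorescence kinetically at 1 sec intervals.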

[19] = molecular target: Beta-2 adrenergic receptor (Homo sapiens) (UniProt P07550); experiment: Adrenergic beta2 receptor (ADRB2) small molecule antagonists, cell-based qHTS assay (AID 1963592); also: series mostly up to about 92 µM; nearly all actives have a fitted effect of over 50% in size
In short: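 Cells (CHO, stable ADRB2 overexpression) incubated 18-20hr at 37C; compounds added from DMSO; agonist mix (1nM isoproterenol, 100uM IBMX, 25uM Ro-20-1724) added; 0.5hr RT; d2-cAMP and anti-cAMP-cryptate added; 1hr RT; 665/615 nm read.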

[20] = molecular target: 5-hydroxytryptamine receptor 2A (Homo sapiens) (UniProt P28223); experiment: 5-hydroxytryptamine receptor 2A (HTR2A) small molecule antagonists, cell-based qHTS assay (AID 1963586); also: nearly all actives have a fitted effect of over 45% in size
In short: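 Antagonist-mode intracellular calcium assay: DOI (4 nM) added after 5 min compound pre-incubation at room temperature to dye-loaded HTR2A-CHO cells. Fluorescence followed for 3 min, sampled every second.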

Measured: Potency

Sequence of 5-hydroxytryptamine receptor 2A (Homo sapiens) (P28223 whole entry, looked up): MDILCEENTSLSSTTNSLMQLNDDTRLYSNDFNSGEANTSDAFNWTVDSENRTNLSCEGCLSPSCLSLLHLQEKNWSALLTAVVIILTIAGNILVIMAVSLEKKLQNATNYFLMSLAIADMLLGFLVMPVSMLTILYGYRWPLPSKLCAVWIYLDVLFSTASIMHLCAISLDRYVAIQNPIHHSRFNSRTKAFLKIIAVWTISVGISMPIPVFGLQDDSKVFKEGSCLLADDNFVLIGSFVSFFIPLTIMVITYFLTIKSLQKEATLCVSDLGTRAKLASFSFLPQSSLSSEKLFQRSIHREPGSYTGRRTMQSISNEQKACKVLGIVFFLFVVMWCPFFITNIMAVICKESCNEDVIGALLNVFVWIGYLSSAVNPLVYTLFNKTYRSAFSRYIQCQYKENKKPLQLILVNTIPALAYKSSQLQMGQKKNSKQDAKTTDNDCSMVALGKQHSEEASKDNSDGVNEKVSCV
Sequence of Gonadotropin-releasing hormone receptor (Homo sapiens) (P30968 whole entry, looked up): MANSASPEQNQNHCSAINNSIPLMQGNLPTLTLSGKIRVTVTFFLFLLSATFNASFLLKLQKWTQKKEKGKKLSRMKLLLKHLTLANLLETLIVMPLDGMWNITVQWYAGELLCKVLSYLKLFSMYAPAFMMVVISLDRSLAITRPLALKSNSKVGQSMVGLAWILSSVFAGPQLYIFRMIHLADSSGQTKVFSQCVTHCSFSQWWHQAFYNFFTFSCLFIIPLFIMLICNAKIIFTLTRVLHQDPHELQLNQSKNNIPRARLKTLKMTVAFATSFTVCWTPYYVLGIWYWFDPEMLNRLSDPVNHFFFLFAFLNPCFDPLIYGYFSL
Sequence of KiSS-1 receptor (Homo sapiens) (Q969F8 whole entry, looked up): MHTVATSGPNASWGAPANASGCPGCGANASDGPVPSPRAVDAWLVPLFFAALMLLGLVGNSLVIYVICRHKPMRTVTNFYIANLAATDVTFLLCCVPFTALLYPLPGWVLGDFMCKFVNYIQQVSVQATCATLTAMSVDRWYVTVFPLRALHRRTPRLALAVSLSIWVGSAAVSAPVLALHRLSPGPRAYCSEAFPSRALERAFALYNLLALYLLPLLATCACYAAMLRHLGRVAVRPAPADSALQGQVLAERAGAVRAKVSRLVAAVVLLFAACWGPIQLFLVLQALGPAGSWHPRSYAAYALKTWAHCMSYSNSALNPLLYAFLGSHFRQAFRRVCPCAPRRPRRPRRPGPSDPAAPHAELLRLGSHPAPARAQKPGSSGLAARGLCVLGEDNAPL
Sequence of Muscarinic acetylcholine receptor M1 (Homo sapiens) (P11229 whole entry, looked up): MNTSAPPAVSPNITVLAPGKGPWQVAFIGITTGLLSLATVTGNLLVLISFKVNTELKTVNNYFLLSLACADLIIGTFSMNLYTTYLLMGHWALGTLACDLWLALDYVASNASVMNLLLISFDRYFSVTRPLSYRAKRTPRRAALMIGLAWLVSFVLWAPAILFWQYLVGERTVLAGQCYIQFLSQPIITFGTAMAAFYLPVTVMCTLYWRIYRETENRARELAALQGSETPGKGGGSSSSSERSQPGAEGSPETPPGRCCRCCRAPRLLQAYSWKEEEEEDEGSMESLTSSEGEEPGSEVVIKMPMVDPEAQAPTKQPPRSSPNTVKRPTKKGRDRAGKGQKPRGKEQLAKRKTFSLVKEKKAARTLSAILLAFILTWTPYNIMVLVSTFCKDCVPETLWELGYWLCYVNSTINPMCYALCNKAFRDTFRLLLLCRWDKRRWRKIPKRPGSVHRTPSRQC
Sequence of Beta-2 adrenergic receptor (Homo sapiens) (P07550 whole entry, looked up): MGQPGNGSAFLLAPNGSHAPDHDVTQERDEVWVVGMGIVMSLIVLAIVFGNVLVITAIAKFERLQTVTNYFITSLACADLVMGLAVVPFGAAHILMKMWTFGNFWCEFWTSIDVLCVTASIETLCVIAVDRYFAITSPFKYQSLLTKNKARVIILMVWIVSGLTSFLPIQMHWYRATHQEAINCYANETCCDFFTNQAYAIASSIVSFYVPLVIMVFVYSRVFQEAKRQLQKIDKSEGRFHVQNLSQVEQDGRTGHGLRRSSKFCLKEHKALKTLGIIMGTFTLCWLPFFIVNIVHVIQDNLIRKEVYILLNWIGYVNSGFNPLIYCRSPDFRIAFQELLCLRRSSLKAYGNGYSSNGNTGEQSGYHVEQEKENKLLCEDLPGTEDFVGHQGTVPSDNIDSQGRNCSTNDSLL
Sequence of D(2) dopamine receptor (Homo sapiens) (P14416 whole entry, looked up): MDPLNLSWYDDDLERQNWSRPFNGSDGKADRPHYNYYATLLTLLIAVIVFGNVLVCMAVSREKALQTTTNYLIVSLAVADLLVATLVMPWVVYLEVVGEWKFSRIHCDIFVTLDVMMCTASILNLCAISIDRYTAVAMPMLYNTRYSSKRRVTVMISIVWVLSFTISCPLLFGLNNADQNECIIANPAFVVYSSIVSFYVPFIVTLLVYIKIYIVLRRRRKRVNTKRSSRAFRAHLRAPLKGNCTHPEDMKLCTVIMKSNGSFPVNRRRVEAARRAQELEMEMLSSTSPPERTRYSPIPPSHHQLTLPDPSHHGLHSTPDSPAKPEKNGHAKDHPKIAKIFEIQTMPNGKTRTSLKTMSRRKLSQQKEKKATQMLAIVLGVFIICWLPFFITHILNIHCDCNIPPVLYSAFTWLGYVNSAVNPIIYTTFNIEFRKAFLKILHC

O=Cc1ccc(F)c(Br)c1
not listed: [17] | [18] | [19] | [20]
inactive: all other assays above

COC(=O)CCCCCCCCC(=O)OC
not listed: [2] | [3] | [5] | [13] | [15] | [20]
inactive: all other assays above

O=P(O)(O)Oc1ccccc1
not listed: [2] | [3] | [4]
inactive: all other assays above

CC(C)CC(=O)C1C(=O)c2ccccc2C1=O
not listed: [13] | [17] | [20]
inactive: all other assays above

CCOC(=O)C1=C(C)NC(C)=C(C(=O)OC)C1c1cccc(Cl)c1Cl (stereo not given)
not listed: [2] | [3] | [10] | [11] | [12] | [18] | [20]
inactive: all other assays above

CN(C)[C@@H]1C(=O)C(C(=O)NCN2CCCC2)=C(O)[C@@]2(O)C(=O)C3=C(O)c4c(O)cccc4[C@@](C)(O)C3C[C@@H]12 (stereo not given in full)
not listed: [2] | [3] | [7] | [9] | [14]
inactive: all other assays above

O=C1C(=O)c2ccccc2C(O)=C1C1CCC(c2ccc(Cl)cc2)CC1 (stereo not given)
not listed: [10] | [17]
inactive: all other assays above
